Hit rate of the full screen: of about 300,000 compounds, about 37,000 (12%) were called active. What follows is part of a selection rich in actives, with near analogues and random picks from the rest. A number with no mark means an inactive call. No stated cut-off is given here; in the data, active means max response mostly above about 13% (no sharp cut-off); inactive means mostly below about 14%.

The assay in a line: Cycloheximide Counterscreen for Small Molecule Inhibitors of Shiga Toxin. Further: read at 38.3 µM for the half of the compounds with a filed dose; 0% is about no effect. The conditions noted are these: cell reporter, cycloheximide protein synthesis inhibition counterscreen; stronger effect = higher value. Background: A counterscreen serves to expose hits that act by an unwanted route or on another target.
In the case of `COc1cc2ccccc2cc1C(=O)N(CCN(C)C)c1nc2c(F)cccc2s1`, the max response is -3.64%.

Consider `Cc1noc(NS(=O)(=O)c2ccc(NC(=O)c3oc4ccc(F)cc4c3C)cc2)c1C`, for which the max response is -2.38%.

Turning to `CC1Cc2ccccc2N1C(=O)CSc1nc2ccccc2o1` (stereo not drawn), the max response was 42.4% (active).

As to `CCOc1cc(NC(=O)c2ccco2)c(OCC)cc1NC(=O)COc1ccccc1`, the max response is -3.22%.

As for `CC(CCc1ccccc1)NC(=O)COC(=O)c1ccc(F)cc1` (stereo not drawn), the max response was -6.34%.

For the molecule `Cc1cccc(NC(=O)c2ccc([N+](=O)[O-])o2)c1`, the max response is 29.4% (active).

In the case of `COc1ccc(NC(=O)CCS(=O)(=O)c2cc3c(cc2Cl)NC(=O)CO3)cc1OC`, the max response is -10.6%.

With `Cc1ccc(C(=O)CSc2nnc(Cn3nnc4ccccc43)n2C)cc1`, the max response was -0.925%.

With `O=S(=O)(c1ccccc1)N(Cc1cccc(F)c1)c1ccccc1`, the max response is -0.496%.

With `CC(C)=C(NC(=O)c1ccco1)C(=O)NCCc1nc2ccccc2[nH]1`, the max response was -2.53%.

Take `Cc1cccc(-n2c(=O)c3c(C)c(C)sc3n(CC(N)=O)c2=O)c1`: the max response is -0.167%.

Take `COc1cc2c(cc1OC)/C(=C/C(=O)c1ccc(NC(C)=O)cc1)NCC2`: the max response was -5.05%.

As to `COC(=O)c1ccccc1NS(=O)(=O)c1ccc2[nH]c(=O)[nH]c2c1`, the max response was -1.95%.

As to `Cn1cccc1C(=O)N1CCc2ccccc2C1`, the max response was 15.5% (active).

As for `Cc1nn(CC(=O)Nc2ccc(F)cc2)c(=O)c2ccccc12`, the max response is 6.83%.

Turning to `CNS(=O)(=O)c1ccc(NC(=O)Nc2ccc3c(c2)OCO3)cc1`, the max response is 46.9% (active).

On to `Cc1c(C(=O)NC2CCCCC2)oc2ccccc12`, for which the max response is 39.2% (active).

With `O=C(OCC(=O)N1CCCC1)c1ccco1`, the max response was 10.1%.

For `CSc1nc(-c2ccco2)nn1C(=O)c1ccccc1Cl`, the max response is 1.46%.

Regarding `CC(C)(C)c1ccc(C(=O)CSc2ncn[nH]2)cc1`, the max response is 37.3% (active).

For `CCCn1c2ccccc2c2cnn(CC(=O)NCCCN3CCCCC3CC)c(=O)c21` (stereo not drawn), the max response was -4.88%.

Regarding `Cc1cc(Cl)ccc1OCc1nc(-c2ccncc2)no1`, the max response was 35.5% (active).

On to `Cc1ccccc1CN1CCN(C(=O)c2cccc(F)c2)CC1`, for which the max response is -3.46%.

Turning to `COc1ccc(S(=O)(=O)N(CC(=O)N/N=C/c2ccc(C(=O)O)cc2)Cc2ccccc2)cc1OC`, the max response was -6.63%.

For `Cc1onc(-c2ccc(Cl)cc2)c1-c1ccnn1S(=O)(=O)c1ccc(Cl)cc1`, the max response was 9.73%.

For `O=c1c(Cl)c(NCc2ccc(F)cc2Cl)cnn1C12CC3CC(CC(C3)C1)C2`, the max response was -2.73%.

On to `CCn1c(SC)nc(O)c(C(c2ccc(OC)c(O)c2)c2c(O)nc(SC)n(CC)c2=O)c1=O`, for which the max response is 18.8%.

Consider `CCN(Cc1ccccc1)C(=O)CCS(=O)(=O)c1ccc2c(c1)oc(=O)n2C`, for which the max response was 0.913%.

As to `Nc1cccc(-c2cc(-c3ccccc3)nc(-c3cccc(N)c3)n2)c1`, the max response is -5.19%.

`Cc1cc2cc3c(N)[nH]nc3nc2cc1C`: the max response was 20.7% (active).

With `COCc1nnc(NC(=O)c2ccc3c(c2)OCO3)s1`, the max response was 45.3% (active).

With `COc1cc(NC(=S)NCc2ccco2)c(OC)cc1Cl`, the max response is -2.3%.

Consider `NC(=O)COc1ccccc1C(=O)NC12CC3CC(CC(C3)C1)C2`, for which the max response is 0.476%.

In the case of `O=C(O)Cc1sc(-c2ccccc2)nc1-c1cccs1`, the max response was 16.4%.

Take `O=C(OCc1ccc(Br)cc1)c1cccc(-c2nnc(-c3ccccc3)o2)c1`: the max response was 13.9%.

For the molecule `CC(=O)N1CCOc2ccc(S(=O)(=O)N3CCN(c4cccc(C(F)(F)F)c4)CC3)cc21`, the max response is -4.21%.

With `COc1ccc(C(=O)O/N=C(\N)Cc2ccc(Cl)cc2Cl)cc1OC`, the max response was 4.82%.

In the case of `CSCCNC(=O)c1ccc2nc(Cc3ccccc3F)oc2c1`, the max response is 54.4% (active).

Take `CCN(CC)S(=O)(=O)c1ccc(N(C)CCc2ccc(OC)c(OC)c2)nc1`: the max response is -1.93%.

Regarding `O=C(CCc1ccccc1)Nc1cccc(-c2nnc(-c3ccco3)o2)c1`, the max response is 1.83%.

Take `Cc1ccc(S(=O)(=O)N2CCN(CC(=O)N/N=C/c3ccc(Br)s3)CC2)cc1`: the max response is -1.09%.

Regarding `O=C(Cc1cccs1)Nc1cccc(-c2nc3ccccc3[nH]2)c1`, the max response was 11.5%.

Consider `COc1ccc(C(=O)C[n+]2ccc(C)cc2)cc1`, for which the max response is 0.721%.

Consider `c1ccc(-c2ccc3c(c2)NC(C2Nc4cc(-c5ccccc5)ccc4O2)O3)cc1` (stereo not drawn), for which the max response was -0.428%.

Regarding `Cc1ccc(C(=O)NNC(=O)OC(C)(C)C)c(Cl)c1`, the max response was 23.3% (active).

For the molecule `CC(C)(C)NS(=O)(=O)c1ccc(NC(=O)NC2CCCCC2)cc1`, the max response was 9%.

For `CSCCC(=O)N1CCCC(CNC(=O)c2ccccc2Cl)C1` (stereo not drawn), the max response is -3.24%.

Regarding `CCCc1cc(=O)oc2c(C)c(OC(C)C(=O)NCC(O)c3ccccc3)ccc12` (stereo not drawn), the max response was -2.74%.

On to `COCCOC1CCN(C(=O)c2ccc(OC)c(OC3CCN(C(C)C)CC3)c2)CC1`, for which the max response was -2.04%.

Consider `COc1ccc(-n2c(O)c(C(C)=Nc3ccc4c(c3)CCC4)c(=O)[nH]c2=O)cc1`, for which the max response was -1.73%.

Regarding `COc1ccccc1N1CCN(C(=O)c2ccc(NC3=NC4CS(=O)(=O)CC4S3)cc2)CC1` (stereo not drawn), the max response is 6.59%.

Regarding `Cc1c2cnn(CC(=O)NCCCN3CC(C)CC(C)C3)c(=O)c2c(C)n1Cc1ccc(Cl)cc1` (stereo not drawn), the max response is -5.34%.

As for `Cc1ccccc1Nc1c(-c2ccccc2)nc2ncccn12`, the max response was -1.21%.

As to `O=C(Nc1cc(C(=O)Nc2ccc(S(=O)(=O)O)cc2)cc(C(=O)Nc2ccc(S(=O)(=O)O)cc2)c1)Nc1cc(C(=O)Nc2ccc(S(=O)(=O)O)cc2)cc(C(=O)Nc2ccc(S(=O)(=O)O)cc2)c1`, the max response was -6.6%.

As for `CCn1nccc1C(=O)Nc1ccc(Cl)c(Cl)c1`, the max response was 35.7% (active).

Take `O=C(COC(=O)c1ccc(F)cc1)NCCCc1ccccc1`: the max response is -9.6%.

With `CC(Sc1nnc(-c2ccccc2F)n1C1CC1)C(N)=O` (stereo not drawn), the max response is -2.7%.

As to `Cc1ccc(OCCOc2cccc(/C=N/NC(N)=O)c2)cc1`, the max response was 15.2% (active).

Values taken from PubChem BioAssay AID2314 (National Center for Advancing Translational Sciences (NCATS), 2010).
